HT1080 IDH1KD tx = toxicity to HT-1080 IDH1 knockdown cells (counter line); HT-1080 IDH1 knockdown viability, ATP luminescence, 48 h; Potency, µM (top dose mostly 46.1 µM), inactives show at the highest dose activity, negative = toxicity, most hits filed as cytotoxic; actives 2% (n = 360,000); AID 686971;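 also: potency is read from the fitted curve at half-maximal effect; 0% = DMSO wells and -100% = cell-free medium wells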
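Cytotoxicity counter-line: IDH1KD HT-1080, 48 h, CellTiter-Glo. Curves classed by r2, magnitude and activity.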
KB-3-1 tox = kills parental KB-3-1 adenocarcinoma cells; actives 1.4% (n = 400,000); Potency, µM (series often up to 46.1 µM), actives largely listed as cytotoxic; KB-3-1 viability, CellTiter-Glo ATP luminescence, 72 h; also: potency is read from the fitted curve at half-maximal effect; nearly all actives have a fitted effect of over 60% in size
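Cytotoxicity in the drug-sensitive parental line KB-3-1 was scored as loss of CellTiter-Glo luminescence following 72 h incubation with compound. Values come from curve fitting of normalized concentration-response data.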
KB-V1 cytotox = KB-V1 MDR subline cytotoxicity; KB-V1 MDR cells viability, CellTiter-Glo, 72 h; Potency, µM (top dose mostly 46.1 µM), usual class: cytotoxic; actives 3.4% (n = 400,000); also: potency is read from the fitted curve at half-maximal effect; nearly all actives have a fitted effect of over 60% in size
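KB-V1, DMEM (no phenol red) + 10% FBS; cpd pin-transferred, titration series; 72 h, 37 degrees C; CellTiter-Glo, luminescence. Data normalized, curve-fit.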
HT1080-NT tox = kills 2HG-producing HT-1080-NT fibrosarcoma cells. HT-1080-NT fibrosarcoma viability, CellTiter-Glo ATP luminescence, 48 h. Potency, µM (top dose mostly 46.1 µM), inactives show top-dose activity, negative = less viability, usual class: cytotoxic. actives 1.6% (n = 360,000);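 also: NT is the 2HG producing partner of a matched IDH1 knockdown line; potency is read from the fitted curve at half-maximal effect; 0% = DMSO-treated cells and -100% = media-only wells without cells; nearly all actives have a fitted effect of over 55% in size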
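Viability by CellTiter-Glo luminescence after 48 h compound exposure at 37C of HT-1080-NT cells (750/well, RPMI, 5% FBS). % activity scaled between DMSO wells and medium-only wells, then curve-fitted and categorized by curve class.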
IL1B secr inh = inhibitors of inflammasome signaling (IL-1 beta secretion); THP-1 LPS/ATP IL-1B secretion, AlphaLISA, 16 h; active compounds read low; activity change, % at 57.5 µM; actives 4.7% (n = 360,000); in the data active = activity change below about -50%; inconclusive = mostly about -30% to -49%
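Secreted IL-1B measured by AlphaLISA bead assay after 16 h compound exposure of THP-1 cells; compounds (final up to 57.5 uM) added 1 h before LPS (250 ng/mL) and ATP (1.25 mM) stimulation; lower signal means less secretion.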
* = called active by the depositor; [ ] = another dose, or the depositor's remark. Most compounds without a hit are left out; they make up all but 8.8% or so of the library. Unless noted, calls follow the shape of the dose curve; as a rule, active = well fitted curve in the direction sought with a large enough effect; inconclusive = small, poorly fitted or top-dose-only effect, or another doubt; inactive = no such curve, though single readings can be large; an effect the other way counts as inactive or inconclusive. Unless noted, % is scaled to controls: 0 for no effect and ±100 for the full control effect.

`C[C@@H]1CN([C@H](C)CO)S(=O)(=O)c2ccc(Br)cc2O[C@@H]1CN(C)C(=O)Nc1ccc(C(F)(F)F)cc1` gave HT1080 IDH1KD tx inconclusive, KB-3-1 tox inconclusive, KB-V1 cytotox inconclusive, HT1080-NT tox inconclusive and IL1B secr inh -70*.
For COc1ccc(CCNc2nc3c(c(=O)n(C)c(=O)n3C)n2Cc2ccc(F)cc2)cc1OC the results were KB-3-1 tox 18µM* and KB-V1 cytotox 2.1µM*.
`Cc1nn(-c2ccccc2)c(C)c1-c1nnc(-c2c(C)nn(-c3ccccc3)c2C)o1` gave HT1080 IDH1KD tx 0%, KB-3-1 tox inactive, KB-V1 cytotox 9.2µM*, HT1080-NT tox -3% and IL1B secr inh 3.
For O=C(NCCSCc1c(F)cccc1Cl)c1ccc(CN2CCOCC2)cc1 the results were HT1080 IDH1KD tx 9%, KB-3-1 tox inconclusive, KB-V1 cytotox 16µM*, HT1080-NT tox 16% and IL1B secr inh 26.
For O=C(Nc1ccc(OC(F)(F)F)cc1)C1CCN(S(=O)(=O)c2cccs2)CC1 the results were KB-3-1 tox 21µM* and KB-V1 cytotox inactive.
For Cc1cc(Cl)ccc1OCC(=O)NCC(c1cccs1)N1CCOCC1 (stereo not drawn) the results were HT1080 IDH1KD tx -21%, KB-3-1 tox inconclusive, KB-V1 cytotox 7.3µM*, HT1080-NT tox -13% and IL1B secr inh inconclusive.
For O=C(C[n+]1c(Cl)cc(Cl)c2ccccc21)c1ccccc1 the results were KB-3-1 tox inactive and KB-V1 cytotox inactive.
For CC1=NN(c2ccccc2)C(=O)C1N=Nc1ccc(N)cc1 (stereo not drawn) the results were HT1080 IDH1KD tx 23µM*, KB-3-1 tox inconclusive, KB-V1 cytotox inactive, HT1080-NT tox -17% and IL1B secr inh 0.
O=C(Nc1cccc(Br)c1)c1cc2ccccc2o1 was read as HT1080 IDH1KD tx 3%, KB-3-1 tox inactive, KB-V1 cytotox inactive, HT1080-NT tox 9% and IL1B secr inh -57*.
Screening COc1ccc(N2CCOCC2)c(NC(=O)c2cc3ccccc3o2)c1 returned HT1080 IDH1KD tx -6%, KB-3-1 tox inactive, KB-V1 cytotox 12µM*, HT1080-NT tox -2% and IL1B secr inh 7.
`Cc1ccc(S(=O)(=O)c2nnn3c2nc(N2CCOCC2)c2ccccc23)cc1C` gave HT1080 IDH1KD tx -1%, KB-3-1 tox inconclusive, KB-V1 cytotox inactive, HT1080-NT tox 14% and IL1B secr inh -66*.
`O=C(N/N=C/c1ccc(O)cc1O)c1ccc(CN2C(=O)c3cccc4cccc2c34)cc1` gave HT1080 IDH1KD tx inconclusive, KB-3-1 tox inconclusive, KB-V1 cytotox inconclusive, HT1080-NT tox inconclusive and IL1B secr inh 119.
`CCC(=O)Nc1ccccc1-c1nc2ccccc2n(CC(=O)c2ccc(Br)cc2)c1=O` gave KB-3-1 tox inactive and KB-V1 cytotox inactive.
For CCOC(=O)CC(NC(=O)c1cc2cc(Br)cc(OC)c2oc1=O)c1ccc(OC)cc1 (stereo not drawn) the results were KB-3-1 tox inactive and KB-V1 cytotox inactive.
`Cn1cc([N+](=O)[O-])c(C(=O)N/N=C/c2ccc3c(c2)OCO3)n1` gave HT1080 IDH1KD tx -5%, KB-3-1 tox inactive, KB-V1 cytotox inactive, HT1080-NT tox -10% and IL1B secr inh 7.
Screening CN1CCN(c2ccc(NC(=O)c3ccc(Oc4ccccc4)cc3)cc2)CC1 returned HT1080 IDH1KD tx inconclusive, KB-3-1 tox inconclusive, KB-V1 cytotox inactive, HT1080-NT tox 15µM* and IL1B secr inh -78*.
Screening CCCn1c(NCc2ccco2)nc2c1c(=O)n(C)c(=O)n2C returned HT1080 IDH1KD tx 1%[9.24 µM], KB-3-1 tox inconclusive, KB-V1 cytotox 15µM*, HT1080-NT tox -1% and IL1B secr inh -9.
`CCC(=O)N1c2ccccc2CC1C(=O)NCc1cccc(OC)c1OC` (stereo not drawn) gave KB-3-1 tox inactive and KB-V1 cytotox inactive.
Screening O=C(c1ccccc1)c1ccc(-n2cnnc2)c([N+](=O)[O-])c1 returned HT1080 IDH1KD tx -7%, KB-3-1 tox inactive, KB-V1 cytotox inactive, HT1080-NT tox 1% and IL1B secr inh -78*.
For CN(CC(=O)Nc1ccc(Cl)cc1)C(=O)CNC(=O)c1cccs1 the results were HT1080 IDH1KD tx -3%, KB-3-1 tox inactive, KB-V1 cytotox inactive, HT1080-NT tox -9% and IL1B secr inh 26.
N#C/C(=C\Nc1ccc2cn[nH]c2c1)c1nc(-c2ccc(Cl)cc2)cs1 was read as HT1080 IDH1KD tx 15µM*, KB-3-1 tox inconclusive, KB-V1 cytotox inconclusive, HT1080-NT tox 18µM* and IL1B secr inh 48.
Screening CCOC(=O)C(C)Sc1nc(=O)n2ccccc2n1 (stereo not drawn) returned HT1080 IDH1KD tx 0%, KB-3-1 tox inactive, KB-V1 cytotox inactive, HT1080-NT tox -9% and IL1B secr inh inconclusive.
`COC(=O)c1nc(-c2ccc(C)cc2)oc1N(C)C` gave HT1080 IDH1KD tx 9%, KB-3-1 tox inactive, KB-V1 cytotox inconclusive, HT1080-NT tox -3% and IL1B secr inh -15.
`Cc1ccc(NC(=O)c2ccc(OCc3c(C)noc3C)cc2)cc1C` gave HT1080 IDH1KD tx -21%, KB-3-1 tox inconclusive, KB-V1 cytotox inconclusive, HT1080-NT tox inconclusive and IL1B secr inh -88*.
`Cc1ccc(-c2nc(NCc3cccnc3)c3ccccc3n2)cc1` gave HT1080 IDH1KD tx -14%, KB-3-1 tox inactive, KB-V1 cytotox inactive, HT1080-NT tox 2% and IL1B secr inh -76*.
For O=S(=O)(c1ccc(Cl)nc1)N(Cc1ccccc1)Cc1ccccc1 the results were HT1080 IDH1KD tx 1%, KB-3-1 tox inactive, KB-V1 cytotox 18µM*, HT1080-NT tox 8% and IL1B secr inh -5.
`O=C1S/C(=C\C=C\c2ccco2)C(=O)N1c1ccc(O)cc1` gave HT1080 IDH1KD tx inconclusive, KB-3-1 tox inactive, KB-V1 cytotox inactive, HT1080-NT tox inconclusive and IL1B secr inh -97*.
`Clc1ccc(Cl)c(OCCCCN2CCNCC2)c1` gave HT1080 IDH1KD tx inconclusive, KB-3-1 tox inconclusive, KB-V1 cytotox inconclusive, HT1080-NT tox inconclusive and IL1B secr inh -74*.

Assay outcomes deposited in PubChem by National Center for Advancing Translational Sciences (NCATS).
